Data taken from PMC12864922, “TDP-43 directly inhibits mRNA accumulation in neurites through modulation of mRNA stability”.
The full ranking holds about 9,900 sequences; the median of “r (bound/input frequency ratio)” is about 0.7, and the highest 2% start at about 6.5. What follows is part of a selection rich in the highest values, with near analogues and random picks from the rest.

B1: ENSMUSG00000042529.499|Kcnj12 (ssRNA)
RNA: GGGAGUUCUACAGUCCGACGAUCGCUUCGAUAUCCGCAUGCUACUGGACCAUGUACAGGGCUCCCUGGGGCUUGUCCUCAGGGGCAGAGAAGGACAUGGUGGCAGCAGCACUGAGAACAGGAGCAUGGCCUCUCUCAGACCCCAGGGCAGUCAUUCAGUCUUUUCCAUGGACACUCCCCACCGCUCCACAUACUGCCUCCGCCUCAUUCUUGGGCUCUUCCUGCCUUGCUGUCUUUCCUUCCACACAGAAGCACCAAGCAUCAUCCAUUCCCAUAGGCAAGCCCAGGGCACUCCCAGAGCUCCCUCUUGCGGUCGCACUAGUGUGGAAUUCUCGGGUGUCAAGG
B2: ENSMUSG00000061578.701|Ksr2 (ssRNA)
RNA: GGGAGUUCUACAGUCCGACGAUCGCUUCGAUAUCCGCAUGCUAUACUCCCAGAUCUGGGGUGAUCUCUUGAGGUGCCUUCCUGUAGUCUCUUGUGUCAUCUUCUUCUAAGACCACUAAUAACACCGCCUUUCUCCUUGAUCCGGGCCUCAGACCUCUUCAGAGAUUCUUUCUCUGAAUGUACGUGGGGGACUCCAACAGAUGUUGGGAGAAGACUCAAUAUGAGCAUACGGGGUCAUUGUUCAAUCCUGUAUCAAGACCUUGGAGUUGUCUAAGGCUGUGGGUUUUAAAUACCUGCUGCAGGCCUCUUGCGGUCGCACUAGUGUGGAAUUCUCGGGUGUCAAGG
B3: ENSMUSG00000032194.16|Kank2 (ssRNA)
RNA: GGGAGUUCUACAGUCCGACGAUCGCUUCGAUAUCCGCAUGCUACAGCCACAAGCCACGCAUCAAACCGUCCCUCCUCCAUCCCUCUGUCCCAUUCUGCCUCGGCAUUCCUCAGCCCCUGAACUUCCCUGAGGGAGCCCUGACAUCUACCAGGCUCAAGCUCCUGGAAGCCUUUCCCAGCACCCUGGGUUCAAAGCCAGAAAGCCAAGCUACAUUCUCCUCCCAGUUGGCACCAGUUGACAACGCCUUGGGUGUGGGUUUCUUGUAAAGAACAUAGAGAACAAUCAGCCGGCAAUUAUGGGAGGCUCUUGCGGUCGCACUAGUGUGGAAUUCUCGGGUGUCAAGG
B4: ENSMUSG00000034801.130|Sos2 (ssRNA)
RNA: GGGAGUUCUACAGUCCGACGAUCGCUUCGAUAUCCGCAUGCUAGGCACUGAGAGGAGCCAGCGCUCGAGGGCGUUCUCACGCCUGACUGAUAGAUACCUUUUUAGGGUGAUGAACUUACACAGAUGCAGAAGAUAUGGGGUGGUGGUCCUGGGUUUUAACCCUCUGACCGUCUUCUAGCUUCUAAUUUUGUUUGGUUUUUACAUCUAGGAGACUUAGGAAUAAUACCCACUGUUCUUAAACUCUUUGAGACCAUGUCUUAAAUGUCAGUAUUUGCUGCUGAAGACAAAAACGGAAAAUAGAAUCUCUUGCGGUCGCACUAGUGUGGAAUUCUCGGGUGUCAAGG
B5: ENSMUSG00000031028.491|Tub (ssRNA)
RNA: GGGAGUUCUACAGUCCGACGAUCGCUUCGAUAUCCGCAUGCUACACCCUUUUAAAUGAACAUGGGGUGGUGAUGGUGCCUUAACAAUCUUGACACUAAGGUGAAGCAAGCAAGUAAGGUGUGUGCCUCUGGGAAGACAGGAGUCGGAAGCCAAGGUGUGUGGCAACAGUCUGGAAGAGAGCUUUUGGUAAUCAUACCGUCUUCAGUGACAAGGCAACAAUGCUGUAAAGUGGGUUUGUUUGGUUUUGUUUUUUCUUUCUCUUUUAUGGAAAUGGCAGGUCUAUUUGCCUCAAACGUUAUGUAGCUCUUGCGGUCGCACUAGUGUGGAAUUCUCGGGUGUCAAGG
B6: ENSMUSG00000028439.154|Fam219a (ssRNA)
RNA: GGGAGUUCUACAGUCCGACGAUCGCUUCGAUAUCCGCAUGCUACCCAUUGCCAUUUCACCCUAGCUCAAAGUCCAGGAGCCAGGCUUCCAGAAAGGCUCUUCAAGAGCAAGCUUAAGGAAAUACAGUGAGCCAAGUGGCUGUAUGAUAUGGUAUGGUAUGGUAUGGUAUGGUAUGGUAUGGUAUGCACAUGUGUGUGCAUGUGUGUGUGCCUGUGUGUGUGCGUGUGCGUGUGUGUAUGUGUGUGCGUGUGUGUGUGUGUGUGUUGUACCCGAGUGUGUGUUGAGCCUAUCUGUCCAGGGAACCUCUUGCGGUCGCACUAGUGUGGAAUUCUCGGGUGUCAAGG
B7: ENSMUSG00000028439.155|Fam219a (ssRNA)
RNA: GGGAGUUCUACAGUCCGACGAUCGCUUCGAUAUCCGCAUGCUAGCCAUUUCACCCUAGCUCAAAGUCCAGGAGCCAGGCUUCCAGAAAGGCUCUUCAAGAGCAAGCUUAAGGAAAUACAGUGAGCCAAGUGGCUGUAUGAUAUGGUAUGGUAUGGUAUGGUAUGGUAUGGUAUGGUAUGCACAUGUGUGUGCAUGUGUGUGUGCCUGUGUGUGUGCGUGUGCGUGUGUGUAUGUGUGUGCGUGUGUGUGUGUGUGUGUUGUACCCGAGUGUGUGUUGAGCCUAUCUGUCCAGGGAACCAGAUUCUCUUGCGGUCGCACUAGUGUGGAAUUCUCGGGUGUCAAGG
B8: ENSMUSG00000028439.153|Fam219a (ssRNA)
RNA: GGGAGUUCUACAGUCCGACGAUCGCUUCGAUAUCCGCAUGCUACUGUGCCCCAUUGCCAUUUCACCCUAGCUCAAAGUCCAGGAGCCAGGCUUCCAGAAAGGCUCUUCAAGAGCAAGCUUAAGGAAAUACAGUGAGCCAAGUGGCUGUAUGAUAUGGUAUGGUAUGGUAUGGUAUGGUAUGGUAUGGUAUGCACAUGUGUGUGCAUGUGUGUGUGCCUGUGUGUGUGCGUGUGCGUGUGUGUAUGUGUGUGCGUGUGUGUGUGUGUGUGUUGUACCCGAGUGUGUGUUGAGCCUAUCUGUCCACUCUUGCGGUCGCACUAGUGUGGAAUUCUCGGGUGUCAAGG
B9: ENSMUSG00000058297.516|Spock2|37:41 (ssRNA)
RNA: GGGAGUUCUACAGUCCGACGAUCGCUUCGAUAUCCGCAUGCUAAUCUUACCCCCAGUGUUCCACAGGAGUCGUGACCACCACACAUGGGUGGGCACAGGUCUGCCUUGCUCCAGCCCCCUCCCUUGGUUUCUGUUGGUACCCAUUUGGCUUUUAUCUGCUUUCUGCUUCACCACUAAGUGCGUAGGUGGGGUCUUUUGAUAUCGGCUCCCCAAAGCCCAAGCCCACAGCCCUAGGAGAGAACCAGGGGCCCAUCUUUGACACCUGGGCCAUCACGAGCCCUCCCGCCUGCAGUUGUCCUAGGGCUCUUGCGGUCGCACUAGUGUGGAAUUCUCGGGUGUCAAGG

target: TDP-43 (Homo sapiens, UniProt Q13148 1-414); test: RNA Bind-n-Seq with designed 260-mer pool; 25 mM Tris-HCl, 150 mM KCl, 3 mM MgCl2, BSA (printed 500 mg/mL), 20 units/mL SUPERase IN; pH not stated; 500 nM RNA pool, 1 h, 4 C; TDP-43 5, 50, 500 nM; high values mean tight binding; conditions: protein: recombinant; tags: SBP (GST cleaved off with PreScission; pGEX-GST-SBP)
How it was run: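 Recombinant SBP-tagged TDP-43 at 5, 50 or 500 nM was captured on streptavidin beads, then incubated 1 h at 4 °C with 500 nM of an in vitro-transcribed 260-nt 3′ UTR oligo pool in 25 mM Tris-HCl, 150 mM KCl, 3 mM MgCl2, BSA and SUPERase IN. Bound RNA was washed, eluted with biotin, reverse transcribed, PCR-amplified and sequenced. Binding is R, each oligo's mapped-read-normalized abundance in the bound sample divided by its abundance in input. Duplicates used two independent protein batches.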

Chain of TDP-43 (Q13148 whole entry): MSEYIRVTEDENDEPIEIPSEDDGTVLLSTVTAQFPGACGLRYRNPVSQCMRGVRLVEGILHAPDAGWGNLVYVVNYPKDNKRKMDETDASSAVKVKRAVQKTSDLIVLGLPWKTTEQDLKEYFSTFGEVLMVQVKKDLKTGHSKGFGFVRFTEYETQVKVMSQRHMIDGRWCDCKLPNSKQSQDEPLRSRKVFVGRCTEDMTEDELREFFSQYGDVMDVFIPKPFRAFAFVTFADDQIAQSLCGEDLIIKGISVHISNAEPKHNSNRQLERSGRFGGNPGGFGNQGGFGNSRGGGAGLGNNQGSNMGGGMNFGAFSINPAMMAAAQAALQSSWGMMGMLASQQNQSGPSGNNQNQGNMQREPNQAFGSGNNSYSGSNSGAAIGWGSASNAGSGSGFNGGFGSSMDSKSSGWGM

Binder	binding signal
B1	1.51 R (bound/input frequency ratio)
B2	0.292 R (bound/input frequency ratio)
B3	1.15 R (bound/input frequency ratio)
B4	0.376 R (bound/input frequency ratio)
B5	1.97 R (bound/input frequency ratio)
B6	7.96 R (bound/input frequency ratio)
B7	7.8 R (bound/input frequency ratio)
B8	6.09 R (bound/input frequency ratio)
B9	0.797 R (bound/input frequency ratio)
